The record followed here is paper PMC5540273 (PLoS ONE, 2017).
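Further: kd values determined as follow-up on hits from a single-replicate KINOMEscan panel screen.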

The first assay deals with TGFBR1.
For `Cc1cccc(-c2nc(C)cc(Nc3ccncc3)n2)n1` [GSK257997], the Kd was 200 nM.

With `Cc1ccc(-c2cc(-c3c[nH]nc3-c3ccccn3)ccn2)cc1` [GW684088], the Kd was 260 nM. The Kd values of the last two compounds are within 1.5-fold of each other.

As for `Cl.c1ccc(-c2n[nH]cc2-c2ccnc(-c3ccc(CN4CCOCC4)cc3)c2)nc1` [GW776245], the Kd came to 150 nM.

The subject of another assay is TGFBR2.
`Cc1csc(-c2nc(Nc3ccncc3)c3ccccc3n2)n1` [GW869640]: the Kd was 250 nM. That is a sub-micromolar value.

`Cl.c1ccc(-c2n[nH]cc2-c2ccnc(-c3ccc(CN4CCOCC4)cc3)c2)nc1` [GW776245]: the Kd was found to be 210 nM. This Kd and that of the compound before are within 1.5-fold of each other.

Consider `Cc1cccc(-c2nc(Nc3ccncc3)c3ccccc3n2)n1` [GW855857], for which the affinity, expressed as Kd, was 290 nM.
